Screening data deposited in PubChem by National Center for Advancing Translational Sciences (NCATS).
PNC inhibitor: perinucleolar compartment assembly inhibition. activity change (PNC), negative = inhibition, % at 10 µM. 140,000 tested, 3.1% active. PC3M PTB-GFP, PNC prevalence imaging, 16 h; active compounds read low;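 active means readout at or below -70, meaning at least 70% loss of cells showing the perinucleolar compartment, a nuclear body marking cancer cells; inconclusive means readout between -30 and a set limit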;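 further: plate controls were DMSO wells for no effect and camptothecin positive control wells for full effect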
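Read-out is percentage of cells bearing a perinucleolar compartment, from automated 20x imaging of fixed, Hoechst-stained PC3M PTB-GFP cells. Cells were seeded 4 h, then exposed 16 h to compound (23 nl of library stock) in duplicate plates.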
IMPase cell inh: cell-permeable inhibitors of inositol monophosphatase (IMPase) | inhibition (IP1 accumulation), % at 46.1 µM | AID 901 | 120,000 tested, under 10 active | CHO-M1 cells, IP1 accumulation, HTRF TR-FRET ratio; active means well fitted curve in the direction sought with a large enough effect in the signal ratio, not every such curve was filed as active; inconclusive means small, poorly fitted or top-dose-only effect, or a change in a side signal; inactive means no such curve, though single readings can be large or run the other way; the % refers to the signal ratio;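 further: cells stimulated with carbachol in lithium chloride buffer; plate controls were DMSO basal wells for no effect and reference inhibitor wells for full effect; higher means more IMPase inhibition seen as more IP1 and lower FRET ratio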
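Carbachol-driven Gq signalling in CHO-M1 cells (2000/well) generates IP1. Compounds that block IMPase raise IP1 and so reduce the FRET signal from Eu-anti-IP1 and d2-IP1 after a 10 min room-temperature lysis.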
ALOX15B inhib: blocks human 15-lipoxygenase 2 activity; purified 15hLO-2, xylenol orange hydroperoxide absorbance; O15296; 110,000 tested, 0.56% active; Potency, µM (top dose mostly 57.1 µM), for the others: top-dose activity change, negative = inhibition, most hits filed as inhibitors; further: potency means the concentration at half of the fitted maximal effect; nearly all actives have a fitted effect of over 60% in size
Target sequence (O15296 whole entry, looked up): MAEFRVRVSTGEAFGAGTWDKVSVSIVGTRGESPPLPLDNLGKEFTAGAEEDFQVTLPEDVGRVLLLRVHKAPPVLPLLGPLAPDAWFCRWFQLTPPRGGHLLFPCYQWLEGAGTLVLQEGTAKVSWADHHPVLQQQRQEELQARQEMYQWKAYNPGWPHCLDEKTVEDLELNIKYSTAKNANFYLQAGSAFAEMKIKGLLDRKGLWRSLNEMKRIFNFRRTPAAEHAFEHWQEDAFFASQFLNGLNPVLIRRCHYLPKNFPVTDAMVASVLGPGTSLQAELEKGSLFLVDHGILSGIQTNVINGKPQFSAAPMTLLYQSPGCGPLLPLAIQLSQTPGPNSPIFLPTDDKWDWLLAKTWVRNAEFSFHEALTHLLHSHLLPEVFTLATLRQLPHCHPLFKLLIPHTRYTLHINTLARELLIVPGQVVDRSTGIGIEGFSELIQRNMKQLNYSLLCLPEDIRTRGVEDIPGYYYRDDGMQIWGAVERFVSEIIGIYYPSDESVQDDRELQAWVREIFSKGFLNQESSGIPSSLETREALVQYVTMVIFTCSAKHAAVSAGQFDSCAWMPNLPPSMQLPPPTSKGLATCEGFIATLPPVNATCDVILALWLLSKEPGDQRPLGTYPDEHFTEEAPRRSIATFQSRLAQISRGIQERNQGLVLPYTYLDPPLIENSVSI
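Read-out: hydroperoxide product oxidises ferrous iron, measured as xylenol orange complex via the 573-to-405 nm absorbance ratio after 30 min. Reaction: 50 nM enzyme, 15 min compound preincubation, 45 uM arachidonic acid, 90 min RT, Hepes pH 7.5 with Triton X-100.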
12-hLO inh: blocks human 12-lipoxygenase activity; purified 12-hLO, xylenol orange hydroperoxide absorbance; AID 1452; 150,000 tested, 0.12% active; Potency, µM (titrated, usually from 57.1 µM), for inactives: at the top dose activity change, negative = inhibition, hits mostly inhibitors; P18054; further: potency means the concentration at half of the fitted maximal effect; nearly all actives have a fitted effect of over 55% in size
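Lipoxygenase turnover measured by absorbance at 573 and 405 nm after Fe-XO development. Human 12hLO 150 nM, arachidonate 40 uM, pH 7.0 Hepes buffer with detergent; 15 min compound preincubation, 30 min reaction.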
* marks the source's active call; other numbers are inactive results; ! = not active in a repeat; [ ] = another dose, or the depositor's remark. This is a sample that favours compounds with a hit; in the whole collection about 3% have one here. Unless noted, the call rests on the fitted dose curve; in most records, active means well fitted curve in the direction sought with a large enough effect; inconclusive means small, poorly fitted or top-dose-only effect, or another doubt; inactive means no such curve, though single readings can be large; an effect the other way counts as inactive or inconclusive. Unless noted, on the % scale 0 is the no-effect control and ±100 the full control effect.

`Cc1cccc(C)c1NC(=O)NC1CC2CCC(C1)N2Cc1cccs1` (configuration not stated) gave PNC inhibitor -83*, IMPase cell inh -2[1.84 µM], ALOX15B inhib 7%[11.4 µM] and 12-hLO inh -3%.
Screening COc1ccc(Cc2nnc3c4cnn(C)c4ncn23)cc1 returned PNC inhibitor -86*, IMPase cell inh 8, ALOX15B inhib -1% and 12-hLO inh 3%.
`Cc1ccc(Nc2c(-c3ccc(N4CCOCC4)cc3)nc3ncccn23)cc1C` gave PNC inhibitor -102*, IMPase cell inh -1 and 12-hLO inh -1%.
Screening O=C1SC(SCc2ccccc2)=N/C1=C\c1ccco1 returned PNC inhibitor 12, IMPase cell inh inconclusive, ALOX15B inhib inconclusive and 12-hLO inh inconclusive.
Screening COc1ccc(OC)c(C2SCCN2S(C)(=O)=O)c1 (configuration not stated) returned PNC inhibitor 27, IMPase cell inh 5, ALOX15B inhib -2% and 12-hLO inh -3%.
CC1CCN(c2oc(-c3cccc4ccccc34)nc2C#N)CC1 was read as PNC inhibitor -100*, IMPase cell inh inconclusive and 12-hLO inh -5%.
For CN(C)CC(C)(C)CNC(=O)c1ccc(-n2c(=O)c(=O)[nH]c3ccccc32)cc1 the results were 12-hLO inh -4%.
Screening COC(=O)c1c(NC(=O)c2ccco2)sc(C(=O)N(C)C)c1C returned PNC inhibitor -100*, IMPase cell inh -7 and 12-hLO inh 11%.
O=C(NCc1ccccn1)c1coc(=O)c(Br)c1 was read as PNC inhibitor -87*, IMPase cell inh 3, ALOX15B inhib 8% and 12-hLO inh -3%.
For O=C(/C=C/c1ccco1)NC(=S)NNC(=O)c1ccco1 the results were PNC inhibitor 18, IMPase cell inh -5 and 12-hLO inh -3%.
`N#Cc1c(NC(=O)CSc2nc(-c3ccco3)cc(C(F)(F)F)n2)sc2c1CCCC2` gave PNC inhibitor -84*, IMPase cell inh -1, ALOX15B inhib -2% and 12-hLO inh 1%.
For N#C/C(=C\c1cn(Cc2ccc(C#N)cc2)c2ccccc12)C(=O)NCc1cccs1 the results were PNC inhibitor -116* and 12-hLO inh 3%.
For CCn1nnnc1SCC(=O)N1CCCc2ccccc21 the results were PNC inhibitor 205, IMPase cell inh 7 and 12-hLO inh 3%.
`COc1ccccc1NC(=O)CN1CCN(CC(=O)Nc2ccc3c(c2)OCCO3)CC1` gave PNC inhibitor 9, IMPase cell inh 8, ALOX15B inhib -6% and 12-hLO inh -3%.
`COc1cc2c(cc1OC)C(c1cc3cc4c(cc3[nH]c1=O)OCO4)N(C(=O)C1CC1)CC2` (configuration not stated) gave PNC inhibitor -100*, IMPase cell inh 14 and 12-hLO inh -3%.
`COc1cc(/C=N/c2oc(-c3ccccc3)cc2C#N)ccc1O` gave PNC inhibitor 23, IMPase cell inh 3[1.84 µM], ALOX15B inhib 21%[11.4 µM] and 12-hLO inh -2%.
For OCCN(CCO)c1nc(N2CCCCC2)c2nc(N(CCO)CCO)nc(N3CCCCC3)c2n1 the results were PNC inhibitor -5, IMPase cell inh -17, ALOX15B inhib 20µM*! and 12-hLO inh -2%.
`COC(=O)c1ccccc1NC(=O)CSc1nc(-c2ccco2)cc(C(F)(F)F)n1` gave PNC inhibitor -82*, IMPase cell inh -13, ALOX15B inhib 4% and 12-hLO inh -1%.
`O=C(CN1CCN(C/C=C/c2ccccc2)CC1)Nc1cc([N+](=O)[O-])ccc1Cl` gave PNC inhibitor -124* and 12-hLO inh -5%.
N[C@@H](CNO)C(=O)O was read as ALOX15B inhib 14%[11.4 µM] and 12-hLO inh 1%[11.4 µM].
For O=C(/C=C/c1cccc(OCc2ccccc2)c1)c1cccnc1 the results were PNC inhibitor 31, IMPase cell inh 2 and 12-hLO inh -11%.
For CCn1c(SCC(=O)NCC(=O)Nc2ccc(F)cc2)nnc1-c1cccs1 the results were PNC inhibitor -86*, IMPase cell inh 3, ALOX15B inhib 0% and 12-hLO inh 1%.
`COc1ccc(NC(=O)CN2CCN(CC(=O)Nc3ccccc3Cl)CC2)cc1` gave PNC inhibitor 51, IMPase cell inh -8, ALOX15B inhib -6% and 12-hLO inh -7%.
COc1ccc(CCNC(=O)Cc2ccc(OCc3ccccc3)c(OC)c2[N+](=O)[O-])cc1OCc1ccccc1 was read as PNC inhibitor -101*, IMPase cell inh 13, ALOX15B inhib -12% and 12-hLO inh -9%.
For c1cncc(C(c2nnnn2C2CCCC2)N2CCCC2)c1 (configuration not stated) the results were PNC inhibitor inconclusive, IMPase cell inh 9, ALOX15B inhib 0% and 12-hLO inh -1%.
For Cc1ccc(C(=O)N/C(=C\c2ccc(F)cc2)C(=O)NCc2ccncc2)cc1 the results were PNC inhibitor -119*, IMPase cell inh -3 and 12-hLO inh -2%.
For COC(=O)CSC1=NS(=O)(=O)c2ccccc21 the results were PNC inhibitor inconclusive, IMPase cell inh -3, ALOX15B inhib inconclusive and 12-hLO inh 1%.
Screening CC(C)Sc1nc2sc(-c3ccccc3)cc2c(=O)n1N returned PNC inhibitor -106*, IMPase cell inh -5, ALOX15B inhib -6% and 12-hLO inh 3%.
O=C1c2ccccc2-c2onc3ccc(NCc4ccco4)c1c23 was read as PNC inhibitor -16, IMPase cell inh inconclusive, ALOX15B inhib -15% and 12-hLO inh -11%.
For CCCS(=O)(=O)c1c(S(=O)(=O)CCC)c2c3ccccc3ccn2c1C(=O)OC the results were PNC inhibitor -105*, IMPase cell inh 6 and 12-hLO inh -3%.
For O=C(CSc1oc(-c2ccco2)nc1S(=O)(=O)c1ccc(F)cc1)NCC1CCCO1 (configuration not stated) the results were PNC inhibitor -119*, IMPase cell inh 24 and 12-hLO inh 1%.
CCOC(=O)/C(=C\c1cccnc1)C(=O)c1cc(C(C)=O)c(Nc2ccccc2)s1 was read as PNC inhibitor -111*, IMPase cell inh 10, ALOX15B inhib -16% and 12-hLO inh -14%.
`CCOC(=O)C1(C)/C(=N/Nc2cccc(Cl)c2)C(=O)C(=O)N1c1ccccc1` (configuration not stated) gave PNC inhibitor 21, IMPase cell inh 8, ALOX15B inhib -21% and 12-hLO inh 3.2µM*.
For Cc1ccc(C2C=C(c3ccccc3)Nc3nc(NS(C)(=O)=O)nn32)cc1 (configuration not stated) the results were IMPase cell inh -18.
COc1ccc(N2C(=O)CS/C2=C\[N+](=O)[O-])cc1 was read as PNC inhibitor inconclusive, IMPase cell inh 5, ALOX15B inhib 0% and 12-hLO inh -7%.
`N#Cc1c(-c2cccs2)cc(C2CC2)nc1SCC(N)=O` gave PNC inhibitor 23, IMPase cell inh -27, ALOX15B inhib -20% and 12-hLO inh 3%.
For O=C(O)[C@H](/C=C\c1ccccc1)c1ccccc1 the results were ALOX15B inhib -6%[11.4 µM] and 12-hLO inh -3%[11.4 µM].
For O=C(COCc1nc2ccccc2c(=O)[nH]1)NCC1CCCCC1 the results were PNC inhibitor -100*, IMPase cell inh -1 and 12-hLO inh -1%.
Screening CC[C@H]1C(c2ccc(F)cc2)=NN(c2ccccc2)[C@@H]1CO returned ALOX15B inhib -24%[0.0915 µM] and 12-hLO inh -9%[0.00818 µM].
